Measured values published in PubChem BioAssay AID463173 (ICCB-Longwood Screening Facility, Harvard Medical School, 2010).
About 1,700 (3.3%) of roughly 52,000 compounds were called active. Rule as the data show it: active = survival mostly below about 52% (no sharp cut-off); inactive = mostly above about 56%. This excerpt belongs to a sample that is enriched for actives.

These molecules were tested on Wild type (assay: S. aureus survival, RN4220 and DeltatarO strains – OD600, teichoic acid synthesis inhibitors, primary screen (AID 463173)). Conditions: S. aureus RN4220 wild type/DeltatarO growth, OD600, 18 h, stronger effect = lower value, screened at 18.75 µg/mL (by protocol).

SMILES	survival
COC(=O)c1sccc1S(=O)(=O)N(CC(=O)Nc1c(C)cccc1C)c1ccc(C)c(C)c1	78% (inactive)
COc1cccc(CNC(=O)CCn2nc(C)c3c(C)n(-c4ccccc4)nc3c2=O)c1	82% (inactive)
CCCN1C(C(=O)c2ccccc2)=C(OC(=O)COc2ccccc2)c2ccccc2S1(=O)=O	72% (inactive)
COCCCNc1cc(C)nc2ccccc12	121% (inactive)
Clc1cccc(-n2ncc3c(N4CCCCCC4)ncnc32)c1	81% (inactive)
Cc1ccc(Cn2cc(S(=O)(=O)c3cccc(Cl)c3)c(=O)c3cc(F)c(N4CCOCC4)cc32)cc1	87% (inactive)
Cc1cccc(OC(=O)c2cc(-c3ccc4c(c3)OCCO4)on2)c1	-7% (active)
COc1ccc(NC(=O)c2ccc3c(c2)c(C)c(C)n3Cc2ccc(F)cc2)c(OC)c1	59% (inactive)
O=C1CC2C(=O)NCCN2C(=NC(=O)c2ccc(Cl)cc2)N1 (configuration not stated)	100% (inactive)
Cc1ccc2[nH]c3c(=O)n(CC(=O)NC(C)C)ncc3c2c1	1% (active)
Cc1ccccc1NC(=O)CC1COc2ccccc2O1 (configuration not stated)	111% (inactive)
O=C(NCc1ccncc1)C1CCN(S(=O)(=O)c2ccccc2)CC1	109% (inactive)
O=C(CSc1ccc(-c2ccc(F)cc2)nn1)N1CCOCC1	112% (inactive)
Cc1cccc(Cn2c(SCc3ccc(C(=O)NCc4cccs4)cc3)nc3ccncc32)c1	84% (inactive)
CCCCC(=O)OC1=C(C(=O)c2ccccc2)N(CC)S(=O)(=O)c2ccccc21	71% (inactive)
COc1ccccc1C(=O)Nc1ccc2nc(N3CCC(C)CC3)cc(C)c2c1	0% (active)
CCn1c2c(c(=O)n3ncc(C(=O)Nc4ccc(Cl)cc4C)c13)CN(Cc1ccc(OC)cc1)CC2	76% (inactive)
O=C(Nc1ccc(N2CCN(CCOc3ccc(Cl)cc3)CC2)c(C(=O)O)c1)c1ccc(F)cc1	-3% (active)
Cc1ccc(-n2ncc3c(N(C)Cc4ccccc4)ncnc32)cc1	85% (inactive)
COc1ccc(Cn2c(SCC(=O)N3CCN(c4ccc(F)cc4)CC3)nc3ccccc32)cc1	45% (inactive)
CC(C)(C)OC(=O)N1CCC(c2nnc(SCc3cccc(Cl)c3)o2)CC1	0% (active)
Cc1cc(C)cc(NC(c2nnc(-c3cccc(F)c3)o2)c2ccc(F)cc2Cl)c1 (configuration not stated)	37% (inactive)
Cc1ccc(Cl)cc1N1CCN(C(=O)c2cn(C3CCCCC3)c(=O)c3c2c2ccccc2n3C)CC1	76% (inactive)

SMILES	survival
COc1ccccc1C(=O)Nc1ccc(-c2nc3ccccc3s2)c(C)c1	82% (inactive)
Cc1cccc(C(=O)Nc2sc3c(c2C(=O)N2CCCCC2)CCC(C)C3)c1 (configuration not stated)	-1% (active)
COc1ccc(OCCCCn2c(-c3ccc(Cl)cc3)nc3ccccc3c2=O)cc1	38% (inactive)
COc1ccc(C(=O)N2CCC(C(=O)Nc3ccc(Cl)cc3)CC2)cc1	122% (inactive)
Cc1nn(CC(=O)NCCc2ccc(Cl)cc2)c(=O)c2cc3cc(F)ccc3n12	74% (inactive)
Cc1c(C(=O)NCc2ccccc2Br)oc2c1-c1[nH]ncc1CC2	82% (inactive)
CC(C)CNc1nc(NC(C)(C)C)nc(Oc2ccc(=O)n(-c3ccccc3)n2)n1	84% (inactive)
CCc1ccc(-c2nc3c(c(SCc4ccccc4)n2)Cc2c(CO)cnc(C)c2O3)cc1	89% (inactive)
COc1ccc(C(C)C)cc1S(=O)(=O)N1CC(C)OC(C)C1 (configuration not stated)	109% (inactive)
CCOC(=O)c1c(S(=O)(=O)N2CCC(C(=O)Nc3ccc(C)cn3)CC2)c(C)n(C)c1C	70% (inactive)
O=C(Nc1ccc(NC(=O)c2cccs2)cc1)c1ccc(Cl)cc1	81% (inactive)
Cc1c(C(=O)N2CCC(C)CC2)c(S(=O)(=O)NCc2ccc(Br)cc2)c(C)n1C	80% (inactive)
COc1ccc(CNC(=O)CCc2c(C)nn(-c3ccc(N4CCCCC4)nn3)c2C)c(OC)c1	64% (inactive)
COc1cccc(-n2c(SCC(=O)N3CCCCC3)nc3c([nH]c4ccccc43)c2=O)c1	-3% (active)
CCOC(=O)CSc1nc2cc3c(cc2c(=O)n1CCCC(=O)NCCc1ccc(OC)c(OC)c1)OCO3	-4% (active)
COc1cccc2sc(N3CCN(C(=O)CS(=O)(=O)c4ccc(Cl)cc4)CC3)nc12	-6% (active)
CCCCN1CC(c2nc3ccccc3n2CCCCOc2c(C)cccc2C)CC1=O (configuration not stated)	61% (inactive)
COc1ccc(-c2noc(-c3ccccc3NC(=O)c3cc(OC)c(OC)c(OC)c3)n2)cc1	79% (inactive)
Cc1ccccc1C(=O)Nc1ccc(OCc2cc(=O)n3cccc(C)c3n2)cc1	72% (inactive)
CC(C)(C)c1ccc(C2Sc3ccccc3NC3=C2C(=O)c2ccccc23)cc1 (configuration not stated)	82% (inactive)
Fc1ccccc1C(NCCc1ccc(Cl)cc1)c1nnc(-c2ccccc2)o1 (configuration not stated)	-1% (active)
O=c1c(-c2cc(-c3ccccc3)nc3c2COc2ccc(Cl)cc2-3)coc2ccccc12	75% (inactive)
CCOc1ccc(N(CC)C(=O)Cn2cnc3sc(C)c(S(=O)(=O)N4CCN(c5ncccn5)CC4)c3c2=O)cc1	78% (inactive)

SMILES	survival
Cc1ccc(-c2nn(-c3ccccc3)c3c2cnc2ccccc23)cc1C	68% (inactive)
CCOC(=O)c1cc(-c2ccccc2)n(CCC(=O)NCCc2cccc(C)c2)c1C	49% (inactive)
CC(C)N(Cc1ccccc1)C(=O)Cn1ncc2c3ccccc3n(Cc3ccccc3)c2c1=O	96% (inactive)
Cc1ccc(OCC(=O)Nc2cccc(C(=O)OCc3cc(=O)n4c(C)csc4n3)c2)cc1	69% (inactive)
COc1ccc(C(=O)/C=C/c2cn(CC(O)CN(CC(C)C)CC(C)C)c3ccccc23)cc1 (configuration not stated)	44% (inactive)
CC(C)C1N(c2ccccc2)CCN1c1ccccc1	110% (inactive)
CCOCCCn1c(SCC(=O)Nc2ccccc2OC)nc2c(oc3ccccc32)c1=O	81% (inactive)
Cc1ccc(-c2nc(CS(=O)CC(=O)N3CCN(c4ccc(Cl)cc4)CC3)c(C)o2)cc1 (configuration not stated)	73% (inactive)
Cc1cccc(-n2c(=O)c3c4c(sc3n3cnnc23)CCCC4)c1	72% (inactive)
COC(=O)CCc1sc(Nc2ccc(OC)cc2)nc1-c1ccc(OC)cc1	77% (inactive)
CCOc1ccc(CNC(=O)C2CCN(S(=O)(=O)N3CCC(C)CC3)CC2)cc1OC	84% (inactive)
Cc1ccc2nc(Cl)c3cc(C(=O)NC4CCC(C)CC4)sc3c2c1 (configuration not stated)	72% (inactive)
Cc1ccc(-c2nn(CC(=O)NC3CCCC3)c3c2cnc2ccc(F)cc23)cc1C	74% (inactive)
Cc1cccc(-c2nnc(SCC(=O)OC(C)C)n2C)c1	106% (inactive)
O=C(CC1(O)C(=O)N(CCc2ccccc2)c2ccc(Br)cc21)c1ccccc1O (configuration not stated)	6% (active)
CSc1ncc(C(=O)NCc2cccc(F)c2)c(-c2ccccc2)n1	82% (inactive)
CCn1cc2nc(SCc3c(F)cccc3Cl)n(CCc3ccccc3)c(=O)c2n1	64% (inactive)
Cc1ccc(NC(=O)Cc2c(C(=O)O)c(C)cn2C)cc1Cl	87% (inactive)
O=C(Nc1nc2nc(-c3ccccc3)cc(=O)n2[nH]1)c1ccc(Cl)cc1	88% (inactive)
CC(OC(=O)c1cc2sccc2n1C)C(=O)NCC1CCCO1 (configuration not stated)	107% (inactive)
COc1ccc2c(c1)c1c(c(=O)n(-c3ccc(C)cc3)c(=O)n1CC(=O)NCc1ccc(C)cc1)n2C	70% (inactive)
COc1ccc(-c2nc3sc(CCNC(=O)C(=O)Nc4ccccc4C#N)c(C)n3n2)cc1	85% (inactive)
CC(=O)N1c2ccccc2C(C)(c2ccc(C)cc2)CC1(C)C (configuration not stated)	-2% (active)

SMILES	survival
CC1CCCCN1CCCNC(=O)c1[nH]c2ccccc2c1Sc1ccc(Cl)cc1 (configuration not stated)	-1% (active)
CCOC(=O)c1nnn(-c2nn3nnnc3c3ccccc23)c1C	101% (inactive)
CCOc1ccc(S(=O)(=O)Nc2ccc3oc4c(c3c2)CC(C)CC4)cc1 (configuration not stated)	60% (inactive)
COc1ccc(CNC(=O)CSc2nc(-c3ccc(OC)c(OC)c3)cc(C(F)(F)F)n2)cc1	83% (inactive)
O=C1c2[nH]nc(-c3ccccc3O)c2C(c2ccc(Cl)cc2)N1CCc1ccccc1 (configuration not stated)	4% (active)
Cc1c(C(=O)Nc2ccc(F)c(Cl)c2)sc2nc3n(c(=O)c12)CCC3	81% (inactive)
CCOc1ccc(N(CC)C(=O)c2cc3c(s2)-c2ccccc2OC3)cc1	88% (inactive)
CCCOC(=O)c1ccc(Nc2c(C(=O)OCC)cnc3c(C)cc(Cl)cc23)cc1	4% (active)
O=C(NCCc1nc2ccccc2n1Cc1ccccc1F)c1ccc(F)cc1	82% (inactive)
Cc1cccc(OCC(=O)Nc2c(C(=O)N3CCN(c4ccccc4)CC3)oc3ccccc23)c1	86% (inactive)
Oc1ccc(NCc2ccc(OCc3ccccc3)cc2)cc1	87% (inactive)
COc1cccc(-n2ccnc2SCC(=O)Nc2c(C)cc(C)cc2C)c1	113% (inactive)
O=C(Nc1ccccc1)C1CCCN1C1CCCCC1 (configuration not stated)	108% (inactive)
CCc1nc(C)cn1S(=O)(=O)c1ccc(Cl)c(Cl)c1OC	77% (inactive)
Cc1ccc2[nH]c3c(=O)n(CC(=O)N(CCN(C)C)Cc4ccccc4)ncc3c2c1	99% (inactive)
Cc1ccc(Nc2sc(C(=O)c3ccccc3)c(N)c2C(=O)NC(C)C)cc1	78% (inactive)
O=C(CCc1ccccc1)Nc1nnc(CCN2CCCCC2)s1	97% (inactive)
O=C(C1c2ccccc2Oc2ccccc21)N1CCCCC1	103% (inactive)
CNC(=O)c1c[nH]c2ccc(S(=O)(=O)Nc3cccc(Cl)c3C)cc2c1=O	82% (inactive)
COc1ccccc1C(=O)NC(=O)Nc1ccc(-c2cc(C(F)(F)F)nn2-c2ccccc2)cc1	5% (active)
COc1ccc(C(=O)Nc2nc3c(s2)Cc2cc(OC)ccc2-3)cc1	72% (inactive)
C=CCc1ccccc1OCCSc1nc(-c2ccc(C(C)(C)C)cc2)nc2cc(=O)[nH]n12	0% (active)
COc1ccc(C(=O)Nc2ccc(C(=O)OCc3cc(=O)n4nc(C5CC5)sc4n3)cc2)cc1	-3% (active)
